Bioassay records (PubChem)
PostGolgi ctrl: yeast control strain growth, post-Golgi counter-screen | efflux-deficient yeast background strain, growth absorbance A615, 16 h | inhibition, % at 10 µM | hit rate 5% among 98,000 | AID 738
PostGolgi yeast: growth inhibition of a yeast mutant, post-Golgi transport screen | post-Golgi transport phenotypic cell assay | inhibition, % at 10 µM | hit rate 0.9% among 98,000 | AID 739;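 also: yeast cells grown in 1536-well plates; yeast grown about 18 h at 30C before absorbance read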
CYP2C19 activ: activators of human cytochrome P450 2C19; activation factor at 5 µM; P33261; recombinant CYP2C19, luciferin-H EGE luminescence; stronger effect = higher value; 0 = fully inhibited enzyme, 1 = untreated enzyme; 96,000 tested, under 10 active;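 active = activation factor of at least 2 at 5 µM in the primary screen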
CYP2C9 act: activators of human CYP2C9; P11712; recombinant CYP2C9, luciferin-H conversion, luminescence; stronger effect = higher value; factor 1 = untreated enzyme, 0 = blocked; activation factor at 5 µM; hit rate 1.4% among 96,000; AID 1024;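 active = activation factor of 2 or more for CYP2C9 at a 5 µM dose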
Target sequence (P11712 whole entry, looked up): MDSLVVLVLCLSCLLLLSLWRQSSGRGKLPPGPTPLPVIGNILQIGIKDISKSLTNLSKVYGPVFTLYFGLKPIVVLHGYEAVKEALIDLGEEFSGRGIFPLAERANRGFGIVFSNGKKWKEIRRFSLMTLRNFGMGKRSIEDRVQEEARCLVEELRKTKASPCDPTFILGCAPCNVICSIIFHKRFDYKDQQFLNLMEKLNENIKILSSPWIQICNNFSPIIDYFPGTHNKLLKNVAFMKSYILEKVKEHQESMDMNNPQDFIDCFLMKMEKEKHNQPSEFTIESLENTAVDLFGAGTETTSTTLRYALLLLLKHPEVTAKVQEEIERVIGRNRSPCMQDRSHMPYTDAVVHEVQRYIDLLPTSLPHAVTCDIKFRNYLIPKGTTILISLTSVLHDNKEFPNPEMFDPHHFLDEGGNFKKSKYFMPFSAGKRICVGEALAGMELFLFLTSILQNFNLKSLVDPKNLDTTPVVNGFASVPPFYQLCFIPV
CYP2C9 inh: inhibitors of human CYP2C9 | hit rate 20% among 96,000 | CYP2C9 Supersomes, luciferin-H conversion, luminescence | inhibition, % at 5 µM | AID 777 | P11712;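 active = blocking of liver enzyme CYP2C9 beyond about 50% at 5 µM, limit read from the data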
CYP2C19 inh: human CYP2C19 inhibition; inhibition, % at 5 µM; hit rate 21% among 96,000; CYP2C19 Supersomes, luciferin-H EGE luminescence, 30 min; P33261;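 active = CYP2C19 inhibition above a set limit at 5 µM in the primary screen, cut at about 50% in these data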
Hits are given with their value; – = inactive; · = no result given. Only some compounds are listed: those with a hit (about 32% of all), similar ones and a draw of the others. Rule as the data show it, unless noted: active = inhibition above about 30%; inactive = the rest.

SMILES	PostGolgi ctrl	PostGolgi yeast	CYP2C19 activ	CYP2C9 act	CYP2C9 inh	CYP2C19 inh
CCOC(=O)C1C(C#N)=C(N)OC(C)=C1c1ccncc1 (centres undefined)	–	–	–	–	90	80
Cc1ccc(S(=O)(=O)Nn2c(C)nnc2-n2nc(C)cc2C)cc1	–	–	–	–	–	–
O=C(NCc1ccco1)c1cc2c(s1)CSC2	–	–	–	–	56	–
COc1ccc(-c2cc3ccccc3n2CC(O)CNC(CO)(CO)CO)cc1 (centres undefined)	–	–	–	–	–	–
O=C(NNC(=O)c1ccco1)c1cccc([N+](=O)[O-])c1	–	–	–	–	–	–
O=C(CN1CCN(C(=O)c2cccs2)CC1)NC1CCCCC1	–	–	–	–	–	–
Cc1cccc(NC(=O)C2CC(=O)N(c3ccccc3)C2)c1C (centres undefined)	–	–	–	–	–	–
O=C(CCN(CCO)Cc1ccccc1)Nc1ccc(Br)cc1	–	–	–	–	63	69
Cc1cccc2cc(CN(CCN3CCOCC3)C(=O)NCc3ccccc3)c(=O)[nH]c12	–	–	–	–	–	–
COc1cccc(-n2c(SCC(=O)Nc3cc(C)on3)nc3c([nH]c4ccccc43)c2=O)c1	–	–	–	–	54.3	–
CC/C(CC(C)(C)c1ccccc1)=N\O	–	–	–	–	–	79
c1ccc(CCc2nn3c(C4COc5ccccc5O4)nnc3s2)cc1 (centres undefined)	31	–	–	–	–	–
C=CCc1cc(OC)ccc1OCC(O)CN1CCN(c2ccc(OC)cc2)CC1 (centres undefined)	45	–	–	–	–	–
Cc1nnc(SCC(=O)NC(=O)NCc2ccco2)n1Cc1ccccc1	–	–	–	–	67	–
CN(CCOC(=O)C1c2ccccc2Oc2ccccc21)C(C)(C)C	–	–	–	–	–	–
O=C(CCCN1C(=O)CCC1=O)Nc1ccccc1F	–	–	–	–	–	–
O=C(NCCC1=CCCCC1)C1CCN(S(=O)(=O)N2CCOCC2)CC1	–	–	–	–	–	–
Cc1ccc2c(c1)-c1c(cnn1CC(=O)Nc1ccccc1N1CCN(C)CC1)CO2	–	–	–	–	–	–
Cc1ccc(C2C(C=Nc3c(C)n(C)n(-c4ccccc4)c3=O)=C(c3ccccc3)Oc3ccccc32)cc1 (centres undefined)	–	–	–	–	–	–
Cc1ccc(Sc2cnn(-c3ccccc3)c(=O)c2Cl)cc1	–	–	–	–	–	–
CC1(C)CC(=O)c2cnc(NC(=O)C3CCCC3)nc2C1	–	–	–	–	–	–
CCc1nnc(NC(=O)CSc2nc3c(c(=O)n2CC)SC(C)C3)s1 (centres undefined)	–	–	–	–	–	–
COc1cc(C=O)ccc1OCCOCCOc1c(C)cc(Cl)cc1Cl	–	–	·	·	·	·
Cc1ccnc(SCC(=O)Nc2oc(-c3ccccc3)c(-c3ccccc3)c2C#N)n1	–	–	–	–	88	–
COCCNC(=O)Cn1nc(C(F)(F)F)c(Cl)c1C	–	–	–	–	–	–
SMILES	PostGolgi ctrl	PostGolgi yeast	CYP2C19 activ	CYP2C9 act	CYP2C9 inh	CYP2C19 inh
Cc1ccc(CN2C(=O)C3CCCN3c3ccc(S(=O)(=O)N4CCOCC4)cc32)cc1 (centres undefined)	–	–	–	–	–	–
O=C1CC(Sc2ncccn2)C(=O)N1c1ccccc1C(F)(F)F (centres undefined)	–	–	–	–	–	59
CC(C)NC(=O)c1ccc(-c2cc(C(F)(F)F)ccc2Cl)o1	–	–	–	–	–	–
Cc1cc(C(=O)CSc2nnnn2-c2ccc(Cl)cc2)c(C)n1CC1CCCO1 (centres undefined)	–	–	–	–	–	64
CC(C)(C)C(=O)CC1(O)C(=O)N(Cc2ccccc2)c2ccccc21 (centres undefined)	–	–	–	–	54.5	71.7
CC(=O)c1cc(C(=O)Nc2ccccc2C(=O)O)oc1C	–	–	–	–	54	–
CC(C)(C)C(=O)NC(=C(Cl)Cl)P(=O)(O)O	–	–	–	–	–	–
Cc1noc(C)c1COC(=O)CCCc1c[nH]c2ccccc12	–	–	–	–	81	93
CSCCC1NC(=O)NC1=O (centres undefined)	–	–	–	–	–	–
COCCCNCCCCOc1c(Cl)cc(C)cc1Br	–	–	–	–	–	–
CCOc1ccc(C(=O)CN2CCN(S(=O)(=O)c3ccc(OC)cc3)CC2)cc1	–	–	–	–	–	77.3
O=S(=O)(Cc1ccccc1)N1CCc2ccccc2C1	–	–	–	3.7	–	96.6
C=CCN1C(=O)CSc2ccc(C(=O)OCC)cc21	–	–	–	–	–	–
Cc1ccc(CN2C(=O)C(C)(C)Oc3ccc(C(=O)N4CCCCC4)cc32)cc1	–	–	–	–	57.0	–
Cc1nc2ccc(NC(=O)N3CCOCC3)cc2s1	–	–	–	–	–	–
CN(C)C(=O)CSCc1c(Cl)cccc1Cl	–	–	–	–	–	–
CCOC(=O)Cc1csc(NC(=O)c2cccc(OC)c2)n1	–	–	–	–	65	–
COc1ccc(NC(=O)CN(c2ccc(C)cc2)S(=O)(=O)c2c(C)nn(C)c2C)cc1OC	–	–	–	–	–	–
Cc1ccc(Nc2c([N+](=O)[O-])c(=O)n(C)c3ccccc23)cc1C	–	–	–	–	–	64
COc1ccccc1OCCCc1c(C)n[nH]c1C	100	109	–	–	–	67
CCN(c1cccc(C)c1)c1nc2ccsc2c(=O)s1	–	–	–	–	87	65
Cn1ncc(Cl)c1C(=O)N1CCCc2ccccc21	–	–	–	–	62.8	54.0
N#Cc1nc(COc2ccccc2Cl)oc1NCc1ccco1	–	–	–	–	–	–
O=C(CSc1nnnn1-c1ccc2c(c1)OCCO2)OC1CCCCC1	–	–	–	–	–	66
O=C(Cn1cccc1)N1CCN(c2ccc(F)cc2)CC1	–	–	–	–	–	73
CCCCCCOC(=O)c1ccccc1NC(=O)/C=C/C(=O)O	–	–	–	–	–	–
O=C(CCN1CCc2ccccc2C1)Nc1ccc(F)cc1	–	–	–	–	–	61.0
CN(CC(=O)NCC1CCCO1)S(=O)(=O)c1cc(Cl)ccc1Cl (centres undefined)	–	–	–	3.2	–	64
